# The list is not random: actives were taken first. Their share in the collection is about 15%.
# Gal4-VP16 FLuc: counter-screen for ROR gamma inhibitors: Gal4-VP16 reporter; actives 3.5% (n = 310,000); AID 2546; Potency, µM (top dose mostly 53.6 µM), for inactives: top-dose activity, negative = inhibition, actives largely listed as inhibitors; Drosophila S2 Gal4-VP16 UAS-luciferase, luminescence, 20 h;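 further: Gal4-VP16 expression switched on by copper sulfate through the metallothionein promoter; nearly all actives have a fitted effect of over 50% in size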
# TDP1 cell CPT: DT40-hTDP1 cell growth loss with CPT; chicken DT40 Tdp1-/-;hTDP1 cells + 20 nM CPT, ATP luminescence, 48 h; Potency, µM (top dose mostly 46.2 µM), for inactives: at the highest dose activity change, negative = growth inhibition, actives largely listed as inhibitors; actives 12% (n = 420,000); further: nearly all actives have a fitted effect of over 55% in size
#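 Chicken DT40 Tdp1-/- cells stably complemented with human TDP1 were seeded at 400 cells/well in medium containing 20 nM camptothecin, exposed to pin-transferred compounds, and grown at 37 °C for at least 48 hr. Viability was read as ATP luminescence.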
# RORg inh: inhibitors of mouse ROR gamma transcriptional activity. Drosophila S2 Gal4-RORgamma UAS-luciferase reporter, 20 h. actives 5.4% (n = 310,000). P51450. Potency, µM (top dose mostly 53.6 µM), inactives show at the highest dose activity change, negative = inhibition, usual class: inhibitors. AID 2551; further: nearly all actives have a fitted effect of over 60% in size
# Target sequence (P51450 whole entry, looked up, the tested form may be a part): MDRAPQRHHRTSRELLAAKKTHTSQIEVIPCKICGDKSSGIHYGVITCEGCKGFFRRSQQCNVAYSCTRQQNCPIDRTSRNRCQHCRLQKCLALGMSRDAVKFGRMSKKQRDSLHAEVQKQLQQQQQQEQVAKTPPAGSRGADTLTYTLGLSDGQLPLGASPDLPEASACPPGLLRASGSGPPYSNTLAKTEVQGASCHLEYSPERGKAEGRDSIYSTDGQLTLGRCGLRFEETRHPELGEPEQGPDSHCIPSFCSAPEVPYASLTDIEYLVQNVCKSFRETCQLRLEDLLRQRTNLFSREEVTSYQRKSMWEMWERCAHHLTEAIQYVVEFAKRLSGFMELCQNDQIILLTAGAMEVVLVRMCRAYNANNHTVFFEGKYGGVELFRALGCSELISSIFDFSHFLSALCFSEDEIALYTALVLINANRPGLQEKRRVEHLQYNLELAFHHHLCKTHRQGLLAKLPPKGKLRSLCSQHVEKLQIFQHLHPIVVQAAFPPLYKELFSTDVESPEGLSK
#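 A Gal4/UAS one-hybrid system in insect cells: metallothionein-promoter Gal4–ROR gamma fusion plus Photinus luciferase reporter. Copper sulfate 700 uM final, 20 hr ambient incubation, luminescent detection after 10 min with reagent.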
# ALOX12 inh: ALOX12 (human) lipoxygenase inhibition; P18054; purified 12hLO, xylenol orange hydroperoxide absorbance; Potency, µM (series often up to 108 µM), without a hit: at the highest dose activity change, negative = inhibition, most hits filed as inhibitors; actives 1.1% (n = 580,000); AID 1671190
#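 Hydroperoxide product was detected by ferrous iron/xylenol orange as the 573 to 405 nm absorbance ratio. Arachidonic acid at 40 uM (final) was turned over for 30 min at room temperature by 150 nM human 12hLO, pH 7.0 Hepes buffer, after 15 min compound preincubation.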
# ELG1 DNA repair: inhibitors of ELG1-dependent DNA repair in HEK293T cells; HEK293T ELG1-luciferase reporter, luminescence, 16 h; DNA damage induced by 5-fluorouridine; actives 2.3% (n = 330,000); Potency, µM (highest dose often 46.1 µM), for inactives: top-dose activity change, negative = inhibition, most hits filed as inhibitors; further: nearly all actives have a fitted effect of over 55% in size
#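 DMSO vehicle served as the neutral condition. Each well held 2,000 cells given 5-fluorouridine plus compound; after 16 hr at 37 °C/5% CO2, ONE-Glo was added and luciferase measured 30 min later.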
# TDP1 cell noCPT: qHTS for Inhibitors of human tyrosyl-DNA phosphodiesterase 1 (TDP1): qHTS in cells in absence of CPT. actives 15% (n = 420,000). DT40 Tdp1-/- hTDP1 cells, no CPT, ATP luminescence, 48 h. Potency, µM (top dose mostly 46.2 µM), for the others: at the highest dose activity change, negative = growth inhibition, most hits filed as inhibitors; further: nearly all actives have a fitted effect of over 55% in size
#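 Luminescent ATP content (CellTiter-Glo) served as the growth readout. Knockout chicken DT40 cells expressing human TDP1 were exposed to compounds without camptothecin for a minimum 48 hr at 37 °C.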
# * = called active by the depositor; ? = inconclusive; / = not tested or not shown; ! = not active in a repeat; [ ] = remark or other dose. The call rests on the fitted dose curve; in most records, active means well fitted curve in the direction sought with a large enough effect; inconclusive means small, poorly fitted or top-dose-only effect, or another doubt; inactive means no such curve, though single readings can be large; an effect the other way counts as inactive or inconclusive. On the % scale 0 is the no-effect control and ±100 the full control effect; potency means the concentration at half of the fitted maximal effect.
SMILES,Gal4-VP16 FLuc,TDP1 cell CPT,RORg inh,ALOX12 inh,ELG1 DNA repair,TDP1 cell noCPT
COc1ccccc1N1CCN(C(=O)c2ccc3ncsc3c2)CC1,/,6.5µM*,/,-3%,/,2.3µM*
COc1ccc(NC(=O)CCn2ccn3nc4c(c3c2=O)CCCC4)cc1OC,/,/,/,37%,/,/
CCCCN(C)C(=O)C1CCN(Cc2cccc(OCc3ccccc3)c2)CC1,0%,?,28%,5.6µM*,-24%,?
CCn1c(=O)cc(OCC(=O)NCc2ccc(C)o2)c2ccccc21,7%,-16%,14µM*,-9%,?,-20%
CC(NC(=O)c1n[nH]c(=O)c2ccccc12)c1nnc2n1CCCCC2 (stereo not given),/,/,/,-1%,/,/
CC(C)(C)OC(=O)N1CCC(c2c(C(=O)NCc3cccs3)cnn2-c2ccc(F)cc2F)CC1,/,?,/,-8%,/,?
O=C(N/N=C/c1cc(Cl)cc([N+](=O)[O-])c1O)c1ccccc1NS(=O)(=O)c1cccs1,10µM*,5%,2.8µM*,?,?,-5%
COc1ccc(CCNC(=O)CN2C(=O)COc3ccc(S(=O)(=O)N4CCCCCC4)cc32)cc1OC,/,/,/,-6%,/,/
Cc1cccc(NC(=S)N2CCN(c3ccccn3)CC2)c1,?,-4%,?,?,-9%,?
CCN(Cc1ccncc1)C(=O)CC1=C2CCCCC2N(C)C1=O (stereo not given),/,/,/,15%,/,/
COc1ccc(-c2ccc(C(=O)NCc3ccc(N4CCN(C)CC4)cc3)c3occc23)c(C)c1,/,16µM*,/,?,/,16µM*
Cc1cnc(-c2ccccc2)n1CCNC(=O)NCc1ccccc1,/,/,/,36%,/,/
CCCCc1ccc(-c2csc(-c3nc(-c4ccc(CC)cc4)c(C)s3)n2)cc1,/,/,/,17%,/,/
CCc1ccc(NC(=O)C2CCN(S(=O)(=O)c3ccc4c(c3)CC(C)N4C(C)=O)CC2)cc1 (stereo not given),?,16µM*,-30%,29%,7.3µM*,10µM*
CCCOc1ccc(C(=O)Nc2ccc(S(=O)(=O)NC3=NCCCCC3)cc2)cc1,/,13µM*,/,-11%,?,21µM*
Cn1cnc2c1c(=O)n(CC(=O)NCC1(c3ccccc3)CCCC1)c(=O)n2C,/,/,/,-19%,/,/
CCOc1ccc(NC(=O)CSc2oc(-c3ccc(F)cc3)nc2S(=O)(=O)c2ccc(C)cc2)cc1,/,5.8µM*,/,-1%,/,6.5µM*
N#Cc1ccc(C(=O)N2CCC3CC2c2cc(N4CCCCC4)ccc23)cc1 (stereo not given),/,16µM*,/,11%,/,16µM*
Cc1ccc(CSC2=Nc3ccccc3C3=NC(CCC(=O)NC4CCCCC4)C(=O)N23)cc1 (stereo not given),/,23µM*,/,?,/,?
CC(C)c1ccccc1NC1=NS(=O)(=O)c2ccccc21,/,/,/,-62%,/,/
CCOC(=O)C1(CCOc2ccccc2)CCN(CCCn2cccn2)CC1,-16%,?,5%,-14%,-4%,?
CCC(=O)NCC1(c2ccccc2)CCCCC1,/,/,/,13%,/,/
COc1ccc(NC(=O)Cn2c(SCc3ccc(F)cc3)nc3cccnc32)cc1OC,/,3.7µM*,/,-20%,/,2.3µM*
Cc1ccc(C(=O)N2CCN(c3ccccc3)CC2)cc1S(=O)(=O)N1CCOCC1,-2%,?,33%,1%,-6%,?
COc1cccc(-c2nc(N3CCN(Cc4ccccc4)CC3)c3ccccc3n2)c1O,4%,?,-17%,5%,?,16µM*
SMILES,Gal4-VP16 FLuc,TDP1 cell CPT,RORg inh,ALOX12 inh,ELG1 DNA repair,TDP1 cell noCPT
CCOC(=O)c1nn(-c2ccccc2C)c(=O)c2c(N)scc12,-14%,?,-4%,?,9%,?
Oc1ccc(/C=N\Nc2cc(N3CCOCC3)nc(N3CCOCC3)n2)c(O)c1,-2%,21µM*,28%,4%,10µM*,16µM*
CC1=C(C(=O)N2CCOCC2)CC(CC(=O)NC2CCCCC2)C(=O)N1Cc1ccc(C(C)(C)C)cc1 (stereo not given),/,?,/,0%,/,21µM*
Cc1cc(C)cc(NC(=O)OCCN2CCN(Cc3ccccc3)CCC2=O)c1,2%,-23%,14%,11%,?,23µM*
O=C(O)c1c(Cl)c(Cl)c(Cl)c(Cl)c1-c1c2cc(I)c(=O)c(I)c-2oc2c(I)c(O)c(I)cc12,?,?,14µM*,0.86µM*,/,15µM*
O=C(Cc1ccc([N+](=O)[O-])cc1)c1c(O)cc(O)cc1O,0%,13%,?,?,11%,2%
CCOC(=O)C1=CN(CC(=O)Nc2cccc(Cl)c2)S(=O)(=O)N=C1C,/,/,/,-28%,/,/
COc1cccc(OCC(O)CN(CCO)Cc2ccccc2)c1 (stereo not given),-10%,-20%,9%,-11%,-4%,-21%
Cn1c2c(c(=O)n(C)c1=O)C(C(F)(F)F)(C(F)(F)F)N=C(c1ccc(Cl)cc1)N2,3.2µM*,0.92µM*,6.3µM*,/,0.65µM*,1.3µM*
O=C(Nc1cccc(Cl)c1)N1CCOCC1,4%,-9%,-1%,0%,?,26%
Cc1ccc(CNC(=O)C(C)n2c(=O)cc(-c3ccccc3)c3c(C)nn(C)c32)cc1 (stereo not given),/,18µM*,/,?,/,?
COc1ccc(C(CC(=O)N2CCCCC2)c2c(OC)cc(OC)c3ccc(=O)oc23)cc1 (stereo not given),3%,21µM*,1%,?,18%,?
CCCCCn1ccc(=O)c2c(C(F)(F)F)nccc21,?,13µM*,?,0%,5.8µM*,18µM*
CCOc1ccccc1CNC(=O)CCC(=O)N1CCSc2ccccc21,/,?,/,13%,/,?
CC(C(N)=O)N(C)Cc1ccc(C(=O)NCC(F)(F)F)cc1 (stereo not given),/,/,/,85%,/,/
Cc1ccc(OCc2cc(=O)n3oc(C)cc3n2)c(NC(=O)COc2cccc(C(F)(F)F)c2)c1,/,/,/,-3%,/,/
CC1CCN(C(=O)COc2ccc(Cl)cc2C(N)=O)CC1,/,/,/,33%,/,/
COc1ccc(NC2=C(Cl)C(=O)N(c3ccccc3)C2=O)c(OC)c1,-7%,18µM*,2%,-9%,-4%,8%
C=C1CCC2C(C)(C)[C@@H](O)CC[C@@]2(C)[C@@H]1COc1ccc2ccc(=O)oc2c1 (stereo not given in full),-25%,-19%,-36%,21%,-11%,?
CCOc1ccc(OCC)c(Nc2nc3ccccc3c3nnc(C)n23)c1,/,1%,/,-13%,/,?
COc1ccc(Cc2nnc(SCc3ccc([N+](=O)[O-])cc3)o2)cc1,-1%,?,15%,4%,23µM*,?
